Assay outcomes (PubChem)
MsrA inhibitor: bovine MsrA inhibition; purified bovine MsrA, absorbance read-out; inhibition, % at 15.5 µM; 360,000 compounds, 0.75% hits; AID 651718;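 further: 0% = vehicle wells with enzyme and 100% = reference inhibitor wells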
bovine MsrA act: activates bovine MsrA enzyme; 360,000 compounds, 0.3% hits; AID 602163; purified bovine MsrA, absorbance read-out; activation, % at 10.6 µM; in the data active means activation above about 7.5%;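 further: 0% = vehicle and 100% = reference activator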
ABCB6 inh MLPCN: blocks the human ABCB6 transporter; fluorescence ratio to DMSO, % at 10 µM; K562-ABCB6 porphyrin accumulation, flow cytometry, 1 h; hits give low values; 360,000 compounds, 0.19% hits;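 active means fluorescence ratio to DMSO below 75%, the collection mean minus 3 SD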;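 further: signal is porphyrin accumulated inside mitochondria; 100% equals median channel fluorescence of DMSO control wells; lower ratio means ABCB6 inhibition with less porphyrin fluorescence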
Target sequence (Q9NP58 whole entry, looked up): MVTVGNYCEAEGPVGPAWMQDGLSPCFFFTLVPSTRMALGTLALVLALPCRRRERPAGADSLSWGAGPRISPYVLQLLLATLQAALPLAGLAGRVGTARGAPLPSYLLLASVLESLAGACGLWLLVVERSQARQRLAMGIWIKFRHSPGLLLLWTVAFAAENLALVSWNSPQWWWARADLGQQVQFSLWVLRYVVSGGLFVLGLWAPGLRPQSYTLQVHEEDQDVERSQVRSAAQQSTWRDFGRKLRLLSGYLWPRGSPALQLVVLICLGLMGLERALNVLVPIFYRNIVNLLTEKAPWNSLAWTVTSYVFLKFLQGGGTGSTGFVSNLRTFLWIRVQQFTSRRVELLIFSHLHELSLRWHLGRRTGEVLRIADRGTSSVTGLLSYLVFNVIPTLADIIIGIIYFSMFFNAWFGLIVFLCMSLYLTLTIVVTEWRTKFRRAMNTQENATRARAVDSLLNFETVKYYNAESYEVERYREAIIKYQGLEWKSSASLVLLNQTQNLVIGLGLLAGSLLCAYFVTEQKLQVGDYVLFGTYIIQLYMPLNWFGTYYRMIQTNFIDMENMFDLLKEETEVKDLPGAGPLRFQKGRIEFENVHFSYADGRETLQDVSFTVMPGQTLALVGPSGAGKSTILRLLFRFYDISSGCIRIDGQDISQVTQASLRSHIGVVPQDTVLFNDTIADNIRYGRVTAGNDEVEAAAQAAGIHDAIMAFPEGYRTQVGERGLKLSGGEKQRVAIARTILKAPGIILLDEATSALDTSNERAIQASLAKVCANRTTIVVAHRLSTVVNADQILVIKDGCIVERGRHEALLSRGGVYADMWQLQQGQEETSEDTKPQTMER
SMARCA2 act: activators of SMARCA2 function; MG213 cells, MMTV-luciferase reporter, dexamethasone, overnight; activation, % at 9.1 µM; 370,000 compounds, 1% hits; AID 652017; in the data active means activation above about 7.8%;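 further: 0% = vehicle wells and 100% = reference activator wells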
MsrA inh confirm: confirmation of bovine MsrA inhibitors; inhibition, % at 15.5 µM; 2,300 compounds, 41% hits; purified bovine MsrA, absorbance read-out; shares compounds with MsrA inhibitor;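 further: coupled to thioredoxin reductase with NADPH and selenocystamine and DMSO as substrate; 0% = vehicle only and 100% = full effect of reference inhibitor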
* hit, by the source's call; . = no result given. Sampled rows, rich in hits. Any-hit rate of the full collection: about 2.1%. Unless noted, no stated cut-off is given here; in the data, active means inhibition above about 4.5%; inactive means the rest.

SMILES	MsrA inhibitor	bovine MsrA act	ABCB6 inh MLPCN	SMARCA2 act	MsrA inh confirm
C[C@@H]1/C=C/CC(=O)N[C@H](c2ccc3ccccc3c2)[C@H](C)/C=C/CC(=O)N[C@@H]1c1ccc2ccccc2c1	.	.	.	-0.4	.
O=C1C=C(c2ccc(O)cc2)C[C@@H](c2ccc3c(c2)OCO3)C1	6.8*	-7.8	104.0	-0.7	2.0
CC1Cc2ccccc2N1C(=O)c1cnc2sccn2c1=O (stereo not drawn)	5.4*	-8.7	102.0	-5.0	3.6
CS(=O)(=O)Nc1ccc(C2=NN(C(=O)c3ccccc3)C(c3cccs3)C2)cc1 (stereo not drawn)	4.8*	-11.2	99.0	-1.7	1.5
COC(=O)COc1ccc2oc(=O)cc(-c3cc4ccccc4o3)c2c1	14.9*	-3.3	96.0	4.7	24.2*
CN=c1sc2c(n1C)C(=O)c1ccccc1C2=O	9.7*	5.6	107.0	-5.0	7.0*
COc1ccccc1/C=C1\SC(N2CCC(C)CC2)=NC1=O	2.7	-7.1	87.0	0.1	.
COc1cccc(OC[C@@H](O)CN2CCC(C(O)(c3ccccc3)c3ccccc3)CC2)c1	.	.	.	-4.0	.
Cc1cc(C(=O)N/N=C/C=C/c2cccc([N+](=O)[O-])c2)n[nH]1	5.9*	-3.0	91.0	-5.3	3.7
CCN(CC)c1ccc(/C=N/NC(=O)Cc2ccc(OC)c(OC)c2)cc1	5.2*	-6.7	91.0	-2.0	2.3
CC(/C=C/c1cccc([N+](=O)[O-])c1)=N\NC(=O)c1ccncc1	2.3	-6.3	99.0	-3.7	.
O=C(Nc1ccc(C(=O)O)cc1)/C(=C\c1ccco1)NC(=O)c1ccc(Br)cc1	5.1*	-4.9	97.0	-1.2	3.0
Nc1ncnc(Sc2ccccc2)c1[N+](=O)[O-]	2.5	-6.2	104.0	0.5	.
COc1cccc(Oc2nnnn2-c2ccccc2)c1	4.7*	-3.1	93.0	4.1	1.2
COC(=O)C1CN(Cc2cn(CCOC(C)=O)nn2)CCS(=O)(=O)N1Cc1ccc(Cl)cc1 (stereo not drawn)	.	.	.	-2.3	.
COc1ccc(CC(=O)N/N=C/C=C/c2ccc3c(c2)OCO3)cc1OC	5.9*	-5.9	98.0	-4.8	4.0
O=C(Nc1ccc(F)cc1F)N1CCCCCC1	1.9	-6.3	99.0	0.2	.
Cc1ccc(S(=O)(=O)/N=C2\C=C(Nc3cccc(C(=O)O)c3)C(=O)c3ccccc32)cc1	41.7*	-1.2	104.0	0.6	19.6*
CCOC(=O)Cn1cc(CN2C(C(=O)OC)CN(Cc3ccc(F)cc3)CCS2(=O)=O)nn1 (stereo not drawn)	.	.	.	1.7	.
O=C1N/C(=N\S(=O)(=O)Cc2ccccc2)S/C1=C/c1cccc([N+](=O)[O-])c1	5.6*	-2.8	101.0	-3.0	4.1
CCCCCCCCN1C(=O)[C@@H](CC(=O)NCc2ccccc2)C[C@@]2(C(=O)OC)C1=C[C@H](COCc1ccccc1)O[C@@H]2C	.	.	.	-2.5	.
NC1=NC(=O)/C(=C\c2cccnc2)S1	2.2	-10.2	84.0	-3.9	.
O=c1oc2ccc([N+](=O)[O-])cc2c(N2CCOCC2)c1[N+](=O)[O-]	5.1*	.	.	-3.3	0.8
O=C(Nc1ccccc1Br)C(=O)N1CCCC1	0.1	-1.3	99.0	-1.7	.
COc1cccc(Cn2cc(COC(=O)NCCc3ccccc3)nn2)c1	.	.	.	-3.2	.
SMILES	MsrA inhibitor	bovine MsrA act	ABCB6 inh MLPCN	SMARCA2 act	MsrA inh confirm
COc1ccc(OCCNC(=O)C2(C)CCN2Cc2ccc3ccccc3c2)cc1 (stereo not drawn)	-0.8	-1.9	100.0	1.0	.
COc1cc(C(=O)C(=O)c2ccc(O)c(OC)c2)ccc1O	6.4*	-4.2	100.0	1.9	4.2
COc1ccc(C(=O)N/C(=C\c2cn(C)c3ccccc23)C(=O)NCCCN2CCOCC2)cc1	5.3*	-7.2	90.0	-1.9	3.5
CCn1c(SCC(=O)c2ccc(-c3ccccc3)cc2)nnc1-c1ccc(C(C)(C)C)cc1	.	.	.	-7.2	.
COc1ccc(-n2c(COc3ccc(Cl)cc3)nnc2SCC(=O)Nc2ccc3c(c2)OCO3)cc1	.	.	.	-1.1	.
Cc1cc(C)nc(Nc2ncc(O)n2-c2ccc(C)c(Cl)c2)n1	9.1*	-3.6	95.0	-1.0	5.4*
CCCCNC(=O)c1ccc(Cc2cn(C)c3ccccc23)nc1	1.5	-7.6	99.0	-5.1	.
CCOc1ccc(N2C(=O)CC(Sc3ncccn3)C2=O)cc1 (stereo not drawn)	-0.4	-2.7	101.0	-1.6	.
NS(=O)(=O)c1ccc(N=NN2CCCCC2)cc1	5.3*	-5.0	102.0	3.0	2.0
O=C1c2cccc(Cl)c2C(=O)c2c1cccc2N1CCCC1	9.4*	-4.0	92.0	-1.6	0.7
CN1CCN(CC(=O)Nc2cc(N3CCOCC3)ccc2[N+](=O)[O-])CC1	4.8*	-3.1	104.0	-0.1	0.1
CC(=Nc1ccc(O)cc1)c1sc2ccccc2c1O	1.3	-3.8	91.0	1.3	.
CCOC(=O)c1sc(C)c2c(=O)n(CC)nnc12	5.7*	-3.5	90.0	-2.9	2.5
CCc1ccc(C(=O)NNC(=S)Nc2ccc(S(N)(=O)=O)cc2)s1	4.9*	2.3	93.0	-1.4	2.2
O=C(/C=C/c1ccccc1)NNC1=NS(=O)(=O)c2ccccc21	4.8*	-5.1	92.0	-3.4	5.5*
CN1CCN(CC(=O)Nc2ccccc2[N+](=O)[O-])CC1	-0.1	-4.7	99.0	3.5	.
c1ccc(CCSc2nnc(-c3cccnc3)n2Cc2ccccc2)cc1	.	.	.	0.2	.
CC(SC(=S)N(C)Cc1cccs1)C(=O)O (stereo not drawn)	-1.6	-4.2	99.0	-1.7	.
O=C(Nc1ccc(F)cc1)C(c1ccncc1)N1CCN(CC(=O)N2CCCC2)CC1 (stereo not drawn)	1.0	.	.	-0.3	.
COCCNC(=S)N/N=C(\C)c1cc2ccccc2o1	8.2*	-2.0	70.0*	-3.0	5.2*
O=c1oc2ccccc2c2c1ccc1ccccc12	6.2*	-1.9	94.0	1.2	5.0*
C[C@H](CCCCC1(C)OCCO1)CCC(=O)N(c1ccccc1)c1ccccc1	.	.	.	-4.0	.
Cc1c(O)ccc2c(-c3ccccc3)cc(=O)oc12	41.0*	-6.0	97.0	-2.6	34.6*
COc1ccccc1CNC(=O)CSc1nc2ccccc2c(=O)n1CCCN1CCOCC1	0.1	-7.9	104.0	0.7	.
O=C(O)c1ccc2c(=O)n3c(nc2c1)/C(=C/c1cccc(O)c1)CC3	5.0*	-7.5	97.0	4.3	4.4
SMILES	MsrA inhibitor	bovine MsrA act	ABCB6 inh MLPCN	SMARCA2 act	MsrA inh confirm
COc1ccc(C2C(C(C)=O)=C(C)Nc3ncnn32)cc1OC (stereo not drawn)	2.1	-1.8	93.0	1.6	.
CC(/C=C/c1ccc2c(c1)OCO2)=N/NC(=O)c1ccncc1	5.6*	-7.4	95.0	1.7	8.6*
Cc1ccc(-c2csc3nc(C)n(-n4c(C)ccc4C)c(=O)c23)o1	15.3*	-3.4	98.0	-1.7	12.0*
O=S1(=O)c2ccc(N3CCC[C@H]3CO)cc2O[C@H]2CCN1C2	.	.	.	-0.5	.
NS(=O)(=O)c1cc(C(=O)OCC(=O)Nc2ccccc2[N+](=O)[O-])ccc1Cl	12.5*	-5.4	99.0	-3.3	6.0*
CCCCNC(=O)C[C@H]1C[C@@]2(C(=O)OC)C(=C[C@H](C(C)(C)C)O[C@@H]2C)N(Cc2cccc3ccccc23)C1=O	.	.	.	-2.5	.
